Most compounds without a hit are left out; they make up all but 3.3% or so of the library.
NPSR antag: antagonists of human neuropeptide S receptor cAMP signaling; CHO-NPSR cells, cAMP TR-FRET, antagonist mode; Potency, µM (top dose mostly 38.3 µM), inactives show top-dose activity change, negative = inhibition, actives largely listed as inhibitors; 220,000 tested, 1% active; AID 1461; note: nearly all actives have a fitted effect of over 50% in size
Target sequence (Q6W5P4 whole entry, looked up): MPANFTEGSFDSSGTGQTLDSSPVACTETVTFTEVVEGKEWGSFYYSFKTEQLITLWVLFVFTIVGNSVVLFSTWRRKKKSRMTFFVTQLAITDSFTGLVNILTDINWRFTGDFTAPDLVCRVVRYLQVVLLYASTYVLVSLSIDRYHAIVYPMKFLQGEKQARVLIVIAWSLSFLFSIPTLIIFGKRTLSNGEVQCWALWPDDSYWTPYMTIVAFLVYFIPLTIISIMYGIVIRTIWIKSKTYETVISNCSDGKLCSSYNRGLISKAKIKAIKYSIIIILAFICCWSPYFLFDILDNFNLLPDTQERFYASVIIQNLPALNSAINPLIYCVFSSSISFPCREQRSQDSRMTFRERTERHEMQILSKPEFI
KinaseGlo FLuc: Kinase-Glo luciferase inhibition (counter-screen) | 200,000 tested, 0.28% active | Kinase-Glo luciferase, ATP luminescence, 8 min | Q27757 | Potency, µM (titrated, usually from 38.3 µM), for inactives: at the top dose activity change, negative = inhibition, usual class: inhibitors; note: nearly all actives have a fitted effect of over 60% in size
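Luminescence was the read-out, taken after 8-minute incubation at ambient temperature. Luciferase turned over luciferin with 10 uM ATP in imidazole pH 7.2 buffer containing KCl, MgCl2, Tween 20 and BSA.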
Tau fluor counter: counter-screen for tau fibril formation inhibitors; AID 1463; 280,000 tested, 0.93% active; tau K18 P301L Alexa594 fluorescence, heparin fibrillization; Potency, µM (series often up to 57.7 µM), without a hit: top-dose activity change, negative = decrease; note: nearly all actives have a fitted effect of over 55% in size
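Human K18 P301L tau (15 uM unlabeled plus 0.24 uM Alexa 594-labeled, final) in 100 mM sodium acetate pH 7 was mixed with compound and 20 uM heparin and incubated 6 hr at 37 C.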
Tau ThT inhib: inhibitors of human tau fibril formation, thioflavin T binding; P10636; recombinant tau K18 P301L (four-repeat tau fragment), heparin-induced fibrillization, ThT fluorescence; Potency, µM (highest dose often 57.4 µM), without a hit: at the top dose activity, negative = inhibition, actives largely listed as inhibitors; 270,000 tested, 2.1% active; AID 1460; note: nearly all actives have a fitted effect of over 55% in size
Target sequence (P10636 561-689 P618L limits assumed): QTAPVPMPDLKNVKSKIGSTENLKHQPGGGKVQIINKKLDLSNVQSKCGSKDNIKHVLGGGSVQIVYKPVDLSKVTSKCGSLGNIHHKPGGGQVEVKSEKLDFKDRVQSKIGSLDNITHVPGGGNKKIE
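Recombinant human tau K18 fragment […] carrying P301L, 15 uM unlabeled plus 0.24 uM Alexa 594-labeled, was fibrillized with 20 uM heparin in 100 mM sodium acetate pH 7 for 6 hr at 37 C; 30 uM ThT fluorescence read after 1 hr.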
Tau FP inhib: blocks human tau fibril formation measured by polarization | 280,000 tested, 0.39% active | K18 P301L tau heparin fibrillization, Alexa594 FP, 6 h | Potency, µM (highest dose often 57.7 µM), inactives show at the highest dose activity, negative = inhibition, most hits filed as inhibitors | AID 1468 | P10636; note: nearly all actives have a fitted effect of over 55% in size
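FP of Alexa 594-tau after heparin (20 uM) induction. Substrate: human K18 P301L, 15 uM unlabeled, 0.24 uM labeled. Buffer 100 mM sodium acetate pH 7. 6 hr, 37 C.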
* marks the source's active call; other numbers are inactive results; u = inconclusive; x = no result shown; [ ] = dose if it differs, or a comment. Calls come from the whole dose curve; as a rule, active = well fitted curve in the direction sought with a large enough effect; inconclusive = small, poorly fitted or top-dose-only effect, or another doubt; inactive = no such curve, though single readings can be large; an effect the other way counts as inactive or inconclusive. % is set by controls: 0 for no effect and ±100 for the full control effect; potency is the fitted concentration of half-maximal effect.

SMILES	NPSR antag	KinaseGlo FLuc	Tau fluor counter	Tau ThT inhib	Tau FP inhib
c1cc2c(cc1-c1csc(NNC3=NCCCCC3)n1)OCCO2	-17%	-1%	u	25µM*	28µM*
O=C(CNc1ccccc1)c1ccc([N+](=O)[O-])cc1	-2%	-2%	u	14µM*	u
Cc1cccc(NC(=O)c2sc3nc4c(c(-c5cccs5)c3c2N)CN(C)CC4)c1	-21%[46.1 µM]	5%	28µM*[quencher]	16µM*	u
Fc1ccc(C(c2nnc(-c3ccccc3)o2)N2CCN(c3ccccc3)CC2)c(Cl)c1 (stereo unspecified)	x	x	0%	2%	6%
C=C(C)CN(CC)c1nc(N)c2c(N)nc3c(c2c1C#N)CC(=O)N3C12CC3CC(CC(C3)C1)C2	5µM*	0%	-28%	u	-9%
CN1/C(=C\C(=O)Nc2cccc(Cl)c2)C(C)(C)c2ccccc21	-19%	1%	14µM*[quencher]	u	8%
O=C1N=c2ccccc2=C1c1sc(NS(=O)(=O)Cc2ccccc2)nc1O	-31%	x	-20%	7.9µM*	6%
O=C(Nc1cccc(S(=O)(=O)N2CCOCC2)c1)c1cn(-c2ccccc2)nc1-c1ccc(F)cc1	-19%	3%	-30%	-4%	u
O=C(O)c1ccc(N/N=C/c2ccc(-c3cccc(Cl)c3)o2)cc1	-22%	x	20µM*[quencher]	x	3%
C=CCc1cccc(CNc2nc3ccccc3n2CC)c1O	u	-4%	18µM*[quencher]	-17%	14%
Cc1cccc(OCC(=O)N/N=C\c2cn(C)c3ccccc23)c1	19%	-7%	-24%	-1%	4%[2.34 µM]
COc1cc(NC(=O)N2CCC3(CC2)Nc2ccccc2-n2cccc23)cc(OC)c1OC	x	x	u	u	0%
O=C1/C(=C/Nc2cccc([N+](=O)[O-])c2)CCc2ccccc21	-31%	-2%	u	14µM*	9%
COc1ccc(Cl)cc1N=Nc1ncc[nH]1	x	1%	-19%	13µM*	-13%
COC(=O)Cn1c(=O)c2c(n(Cc3ccccc3)c1=O)N/C(=C/c1ccc(Br)cc1)C2=O	-24%	x	u	16µM*	9%
N#C/C(=C/c1ccc(N2CCCCC2)o1)c1cccc(F)c1	10µM*	-5%	u	13µM*	u
CCN1/C(=C2\C(=O)N(C)C(=S)N2C)C=Cc2cc(OC)ccc21	-40%	-19%	-9%	-18%	-9%
COc1ccc(Nc2sc(C(=O)Nc3cccc(Cl)c3)c(N)c2C(=O)Nc2ccccc2OC)cc1	-17%[46.1 µM]	1%	11µM*[quencher]	u	14%
Cc1ccc(N(C)S(=O)(=O)c2ccc(-c3coc(C)n3)cc2)cc1	x	x	-17%	-6%	-3%
O=S(=O)(Nc1cc(Sc2cccc3cccnc23)c(O)c2ccccc12)c1ccccc1	-6%	-1%	16µM*[quencher]	16µM*	u
CN(C)c1ccc(CNC(=O)c2ccc(Cn3c(SCc4ccccc4)nc4cccnc43)cc2)cc1	x	x	u	u	10%
CCOC(CNC(=O)c1ccc(N2CCc3ccccc32)c([N+](=O)[O-])c1)OCC	-14%	-6%	u	13µM*	u
Nc1nc2c(ncn2C2CC(O)C(CO)O2)c(=O)[nH]1 (stereo unspecified)	x	-3%	-2%	3%	u
O=C(Cn1c(=O)n(Cc2ccc(C(=O)NCc3ccccc3Cl)cc2)c(=O)c2ccccc21)Nc1ccc(F)c(Cl)c1	x	x	-17%	-2%	14µM*
COc1ccc(S(=O)(=O)c2c(O)c(C)cc(NS(=O)(=O)c3ccc(Cl)cc3)c2C(C)C)cc1	x	x	u	-3%	u
SMILES	NPSR antag	KinaseGlo FLuc	Tau fluor counter	Tau ThT inhib	Tau FP inhib
CC1CC[C@@]23CCC4(C)[C@@]5(C)CCC6C(C)(C)C(=O)CC[C@@]6(C)C5C=C[C@@]4(OC2=O)C3C1C (stereo partly specified)	x	-2%	-8%	-4%	3%
CCSC1=NC(=O)/C(=C2/C=Cc3ccccc3N2CC)S1	-24%[46.1 µM]	-12%	u	7.1µM*	17%
O=C(c1ccccc1)c1cc2ccc(O)cc2oc1=O	-13%[46.1 µM]	11µM*	5%	-4%	4%
c1coc(-c2nc3ccccc3nc2-c2ccco2)c1	-14%[46.1 µM]	-2%	u	16µM*	u
O=C(N/N=C/c1c[nH]c2ccc(Br)cc12)c1ccc2c(c1)OCO2	-20%	-3%	18µM*[quencher]	u	u
Cc1cccc(CCNC(=O)CCc2c(C)nc3c4c(C)cc(C)nc4nn3c2C)c1	x	x	-3%	u	-2%
CNNC(=S)Nc1cccc(C(F)(F)F)c1	-13%	x	-17%	-5%	5%
COc1cccc(/C=C2\SC(=S)NC2=O)c1OS(=O)(=O)c1ccc(NC(C)=O)cc1	-4%	-1%	-17%	u	-11%
O=[N+]([O-])c1ccc(/C=N\N2CCN(c3ccc(Cl)cc3)CC2)cc1	-1%[46.1 µM]	-3%	-16%	2.2µM*	3%
COc1ccc2cc(C(=O)NCc3ccco3)c(=O)oc2c1	-4%[46.1 µM]	-3%	-1%	-10%	3%
COC(=O)C1=C(C(=O)OC)[C@@H]2N(C)c3ccc(OC)cc3[C@@]23C[C@@H](C(=O)OC)N(S(=O)(=O)c2ccc(C)cc2)C3=N1	x	-1%[7.66 µM]	-8%[11.6 µM]	1%[11.5 µM]	-1%[11.6 µM]
O=C(NCc1cccc(F)c1)c1ccc2nc(CCc3ccccc3)oc2c1	x	x	-12%	0%	-2%
C=CCOc1ccccc1CNc1ccc2c(c1)OCCO2	-1%	-15%	u	18µM*	0%
CCCCc1nc2c(c3c1C[C@H](C)OC3)CN(C(=O)Cc1cccc(OC)c1)CC2	x	-5%[7.66 µM]	-7%[11.6 µM]	-4%[11.5 µM]	4%[11.6 µM]
CC(=O)c1ccc(NC(=S)Nc2ccc(Br)c(Cl)c2)cc1	-23%	-1%	u	9%	u
COc1ccc(NC2=Nc3cccc4cccc2c34)cc1OC	-14%[46.1 µM]	-1%	u	13µM*	3%
O=C1OC(Nc2ccc3c(c2)OCO3)c2ccccc21 (stereo unspecified)	-19%[46.1 µM]	2%	u	13µM*	u
NS(=O)(=O)c1ccc(N=Nc2ccc[nH]c2=O)cc1	x	-6%[7.66 µM]	x	x	x
N=C(N)SCC(=O)O	x	2%[7.66 µM]	x	x	x
N=c1sc2ccccc2n1CCS (tested in a mixture with another compound)	x	-5%[7.66 µM]	x	x	x
CCC1C/C(=C\c2cccnc2)C(=O)/C(=C/c2cccnc2)C1 (stereo unspecified)	-53%	-4%	-11%	10µM*	u
COc1ccc(-n2cc(C(=O)Nc3cc(F)ccc3F)c3ccccc3c2=O)cc1	x	x	1%	-9%	12%
Cc1cccc(NC(=S)NCCSc2ccc(Cl)cc2)c1	-45%	1%	10µM*[quencher]	-18%	u
Cc1cccc(NC(=O)CSc2nnc(CNC(=O)c3c(F)cccc3Cl)o2)c1C	x	x	-7%	-9%	-4%

Screening results from PubChem.
